Values joined by “and” are separate entries in the source; they are usually repeats but may differ in a detail not shown here. Identical values can stand only once. Inconclusive results are not listed. Where a structure was tested more than once in an assay, its records may differ in their call. Active and inactive are the calls of the source. Unless noted, calls follow the shape of the dose curve; as a rule, active = well fitted curve in the direction sought with a large enough effect in the repeat runs; inconclusive = weak or mixed curves; inactive = no such curve, though single readings can be large; an effect the other way counts as inactive or inconclusive.
Experiments:
[1] = qHTS assay for small molecule agonists of the p53 signaling pathway (AID 651631; calls by dose curve; also: nearly all actives have a fitted effect of over 15% in size; also: potency is read from the fitted curve at half-maximal effect)
Outline: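 HCT-116 p53RE-bla reporter line, 16 h compound treatment at 37 °C, then fluorescence after 2 h with B/G FRET substrate.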

[2] = qHTS assay for small molecules that induce genotoxicity in human embryonic kidney cells expressing luciferase-tagged ATAD5 (AID 651632); also: nearly all actives have a fitted effect of over 15% in size
Outline: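 HEK293T cells carrying luciferase-tagged ATAD5 were given compound or DMSO vehicle and incubated 16 hr at 37C, 5% CO2. Luciferase activity was read after 30 min at room temperature with Amplite; a rise signals genotoxic stress.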

[3] = qHTS assay for small molecule agonists of the p53 signaling pathway - cell viability (AID 651633; calls by dose curve; also: nearly all actives have a fitted effect of over 30% in size; also: potency is read from the fitted curve at half-maximal effect)
Outline: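 Viability counter-read: CellTiter-Glo luminescence (30 min, room temperature) in the same p53RE-bla plates. These plates had been exposed to compounds for 16 h at 37 C.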

[4] = qHTS assay for small molecules that induce genotoxicity in human embryonic kidney cells expressing luciferase-tagged ATAD5 - cell viability (AID 651634; calls by dose curve; also: nearly all actives have a fitted effect of over 25% in size)
Outline: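 HEK293T cells carrying luciferase-tagged ATAD5, 2,000 cells/well, exposed to compound for 15.5 hr at 37C. Viability read as live-cell protease activity by CellTiter-Fluor fluorescence after 30 min at 37C.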

[5] = qHTS assay for small molecule disruptors of the mitochondrial membrane potential - cell viability (AID 720634; calls by dose curve;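 also: human HepG2 liver cancer cells; series mostly up to about 83 µM; nearly all actives have a fitted effect of over 20% in size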)
Outline: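 HepG2 cells, 2,000 per well, attached overnight, then treated 1 hr at 37 C, 5% CO2. Viability read as ATP by CellTiter-Glo luminescence after 30 min at room temperature. Read in the same wells as the m-MPI membrane-potential dye assay.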

[6] = qHTS assay for small molecule disruptors of the mitochondrial membrane potential (AID 720635); also: potency is read from the fitted curve at half-maximal effect
Outline: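 Mitochondrial membrane potential tracked with Mito-MPS dye, red aggregates (ex 540/em 590 nm) against green monomers (ex 490/em 535 nm). Compound treatment 1 hr at 37C, dye 30 min in HepG2.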

[7] = qHTS assay to test for compound auto fluorescence at 535 nm (green) in HepG2 cells (AID 720675)
[8] = qHTS assay to test for compound auto fluorescence at 460 nm (blue) in HEK293 cells (AID 720678)
Outline: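 Cells were seeded and left to adhere for 4-5 hr at 37C. Compounds were then pin-transferred. After an overnight incubation at 37C under 5% CO2, intrinsic fluorescence at 405/460 nm was measured and referenced to triamterene.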

[9] = qHTS assay to test for compound auto fluorescence at 590 nm (red) in HEK293 cells (AID 720679)
Outline: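 Each well held 2,000 HEK293 cells in medium containing 10% dialyzed FBS. Following 4-5 hr attachment at 37C, 23 nL test compound or DMSO was added; plates sat overnight, and red fluorescence (540/590nm) was recorded.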

[10] = qHTS assay to test for compound auto fluorescence at 535 nm (green) in HEK293 cells (AID 720680)
[11] = qHTS assay to test for compound auto fluorescence at 460 nm (blue) in HEK293 cell free culture (AID 720681)
Outline: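 Blue fluorescence (Ex 405/Em 460 nm, triamterene-equivalent) was read immediately after pin transfer of compound or DMSO into medium (DMEM, 10% FBS) without cells.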

[12] = qHTS assay to test for compound auto fluorescence at 535 nm (green) in HEK293 cell free culture (AID 720682)
Outline: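 Steps: dispense DMEM/10% FBS into empty wells; pin in compound or DMSO; measure fluorescence at 485/535 nm. Values are fluorescein equivalents.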

[13] = qHTS assay to test for compound auto fluorescence at 590 nm (red) in HEK293 cell free culture (AID 720683)
Outline: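 Red-channel autofluorescence of compounds in culture medium (DMEM, 10% FBS), no cells, measured at 540/590 nm. Rose Bengal sodium is the reference fluorophore for equivalence.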

[14] = qHTS assay to test for compound auto fluorescence at 590 nm (red) in HepG2 cell free culture (AID 720684)
Outline: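 Steps: dispense MEM/10% FBS medium, no cells; pin compound or DMSO vehicle; read red channel, Ex/Em 540/590 nm. Output given as Rose Bengal sodium equivalents.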

[15] = qHTS assay to test for compound auto fluorescence at 460 nm (blue) in HepG2 cell free culture (AID 720685)
Outline: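 Compound (23 nL) or DMSO pinned into cell-free MEM with 10% FBS; blue fluorescence read at 405/460 nm excitation/emission, expressed as auto-fluorescence equivalency to triamterene.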

[16] = qHTS assay to test for compound auto fluorescence at 535 nm (green) in HepG2 cell free culture (AID 720686)
[17] = qHTS assay to test for compound auto fluorescence at 460 nm (blue) in HepG2 cells (AID 720687)
Outline: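 Blue-channel autofluorescence (Ex/Em 405/460 nm, triamterene-equivalent) was measured after 1 hr compound exposure at 37 C, 5% CO2. Cells were HepG2, plated overnight at 37 C in MEM plus 10% FBS.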

[18] = biological target: Glucocorticoid receptor (Homo sapiens) (UniProt P04150); test: qHTS assay to identify small molecule agonists of the glucocorticoid receptor (GR) signaling pathway (AID 720691; active = well fitted activation curve with a large enough effect in the signal ratio in the repeat runs, not every such curve was filed as active; the % refers to the signal ratio)
Chain of Glucocorticoid receptor (Homo sapiens) (P04150 whole entry, looked up): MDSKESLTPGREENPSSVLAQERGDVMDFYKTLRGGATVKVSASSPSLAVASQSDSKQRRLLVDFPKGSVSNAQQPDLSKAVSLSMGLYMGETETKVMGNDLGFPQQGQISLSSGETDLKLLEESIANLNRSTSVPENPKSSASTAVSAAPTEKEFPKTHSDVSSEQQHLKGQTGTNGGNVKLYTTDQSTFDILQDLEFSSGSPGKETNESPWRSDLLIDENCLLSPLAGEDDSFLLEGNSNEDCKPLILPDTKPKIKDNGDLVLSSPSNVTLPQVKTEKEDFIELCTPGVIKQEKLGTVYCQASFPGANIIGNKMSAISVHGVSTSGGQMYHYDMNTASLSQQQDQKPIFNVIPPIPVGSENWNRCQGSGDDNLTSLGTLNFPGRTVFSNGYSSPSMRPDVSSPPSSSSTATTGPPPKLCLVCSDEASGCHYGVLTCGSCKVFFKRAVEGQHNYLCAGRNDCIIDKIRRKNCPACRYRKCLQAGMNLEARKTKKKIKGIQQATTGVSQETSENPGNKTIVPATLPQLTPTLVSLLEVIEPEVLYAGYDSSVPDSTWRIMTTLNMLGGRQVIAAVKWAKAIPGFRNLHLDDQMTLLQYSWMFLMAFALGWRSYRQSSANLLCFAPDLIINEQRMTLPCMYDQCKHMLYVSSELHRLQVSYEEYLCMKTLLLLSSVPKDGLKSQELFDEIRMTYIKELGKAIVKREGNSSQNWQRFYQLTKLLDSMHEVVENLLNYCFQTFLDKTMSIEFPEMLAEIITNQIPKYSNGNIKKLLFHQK
Outline: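 GR-bla HeLa cells carrying a GRE-driven beta-lactamase reporter, exposed to compounds for 18 h at 37 C. Reporter activation read as fluorescence after 2 h with LiveBLAzer B/G FRET substrate at room temperature.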

[19] = biological target: Glucocorticoid receptor (Homo sapiens) (UniProt P04150); test: qHTS assay to identify small molecule antagonists of the glucocorticoid receptor (GR) signaling pathway (AID 720692; active = well fitted inhibition curve with a large enough effect in the signal ratio in the repeat runs, not every such curve was filed as active; the % refers to the signal ratio)
Outline: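 GR-bla HeLa cells carrying a GRE-driven beta-lactamase reporter received compound after 4 h plating, then dexamethasone (5 nM final). After 18 h at 37C, the FRET substrate was loaded for 2 h at room temperature and fluorescence read.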

[20] = qHTS assay to test for compound auto fluorescence at 590 nm (red) in HepG2 cells (AID 720674)
Outline: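 1 hr compound incubation on HepG2 cells, 37 C, 5% CO2; plate read ex 540 nm / em 590 nm; intensities reported as Rose Bengal sodium equivalents.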
% is scaled to controls: 0 for no effect and ±100 for the full control effect.

CCCCCCC(=O)CCCCCC/C=C/C[C@@H](O)[C@H](O)[C@@](N)(CO)C(=O)O
inactive: Potency [1] | outcome [2] | Potency [3] | Potency [4] | Potency [5] | Potency [6] | outcome [7] | outcome [8] | outcome [9] | outcome [10] | outcome [11] | outcome [12] | outcome [13] | outcome [14] | outcome [15] | outcome [16] | outcome [17] | Potency [18] | Potency [19]

Cn1c(CCCC(=O)O)nc2cc(N(CCCl)CCCl)ccc21
active: Potency [1] 26.6 µM
inactive: outcome [2] | Potency [3] | Potency [4] | Potency [5] | Potency [6] | outcome [7] | outcome [8] | outcome [9] | outcome [10] | outcome [11] | outcome [12] | outcome [13] | outcome [14] | outcome [15] | outcome [16] | outcome [17] | Potency [18] | Potency [19]

Cn1c(N)nc2c3cccnc3ccc21
inactive: Potency [1] | outcome [2] | Potency [3] | Potency [4] | Potency [5] | Potency [6] | outcome [20] | outcome [7] | outcome [9] | outcome [10] | outcome [12] | outcome [13] | outcome [14] | outcome [15] | outcome [16] | outcome [17]

COc1ccc2c(C(=O)c3ccc(Cl)cc3)c(C)n(CC(=O)O)c2c1
inactive: Potency [1] | outcome [2] | Potency [3] | Potency [4] | Potency [5] | Potency [6] | outcome [20] | outcome [7] | outcome [9] | outcome [11] | outcome [13] | outcome [14] | outcome [16] | outcome [17] | Potency [19]

ClCC1CO1 (stereo not given)
inactive: Potency [1] | outcome [2] | Potency [3] | Potency [4] | Potency [5] | Potency [6] | outcome [20] | outcome [7] | outcome [8] | outcome [9] | outcome [11] | outcome [12] | outcome [13] | outcome [14] | outcome [15] | outcome [16] | outcome [17] | Potency [18] | Potency [19]

COP(=O)(O)OC
inactive: Potency [1] | outcome [2] | Potency [3] | Potency [4] | Potency [5] | Potency [6] | outcome [20] | outcome [7] | outcome [8] | outcome [9] | outcome [10] | outcome [12] | outcome [13] | outcome [14] | outcome [15] | outcome [16] | outcome [17] | Potency [18] | Potency [19]

CCCOC(=O)Cc1ccc(OCC(=O)N(CC)CC)c(OC)c1
inactive: Potency [1] | outcome [2] | Potency [3] | Potency [4] | Potency [5] | Potency [6] | outcome [20] | outcome [7] | outcome [9] | outcome [10] | outcome [11] | outcome [12] | outcome [14] | outcome [16] | outcome [17]

CCOC(=O)N(C)N=O
inactive: Potency [1] | outcome [2] | Potency [3] | Potency [4] | Potency [5] | Potency [6] | outcome [20] | outcome [7] | outcome [8] | outcome [9] | outcome [10] | outcome [11] | outcome [12] | outcome [13] | outcome [14] | outcome [16] | outcome [17] | Potency [18] | Potency [19]

CCCCOC(C)=O
inactive: Potency [1] | outcome [2] | Potency [3] | Potency [4] | Potency [5] | Potency [6] | outcome [20] | outcome [7] | outcome [8] | outcome [9] | outcome [10] | outcome [12] | outcome [13] | outcome [15] | outcome [16] | outcome [17]

COc1ccc(CN2CCNCC2)c(OC)c1OC
inactive: Potency [1] | outcome [2] | Potency [3] | Potency [4] | Potency [5] | Potency [6] | fluorescence, relative to Rose Bengal [20] -0.414% [at 18.6 µM] | fluorescence, % of fluorescein control [7] 0.0608% [at 18.6 µM] | fluorescence, % of triamterene [8] -0.103% [at 18.6 µM] | fluorescence, % of fluorescent control [9] 0.0575% [at 18.6 µM] | fluorescence, % of fluorescein [10] 0.0001% [at 18.6 µM] | fluorescence, % of fluorescent control [11] -0.0368% [at 18.6 µM] | activity change [12] -0.0737% [at 18.6 µM] | fluorescence, % of Rose Bengal [14] 0.0451% [at 18.6 µM] | fluorescence, % of fluorescent control [15] -0.057% [at 18.6 µM] | fluorescence, % of fluorescein control [16] -0.137% [at 18.6 µM] | fluorescence, % of fluorescent control [17] -0.0322% [at 18.6 µM] | Potency [18] | Potency [19]

O=C(CCl)NCO
inactive: Potency [1] | outcome [2] | Potency [3] | Potency [5] | outcome [20] | outcome [7] | outcome [8] | outcome [9] | outcome [10] | outcome [11] | outcome [12] | outcome [13] | outcome [14] | outcome [15] | outcome [16] | outcome [17]

O=C(Cl)OCc1ccccc1
inactive: Potency [1] | outcome [2] | Potency [3] | Potency [5] | Potency [6] | outcome [20] | outcome [7] | outcome [9] | outcome [11] | outcome [13] | outcome [14] | outcome [15] | outcome [16] | outcome [17] | Potency [18] | Potency [19]

CC(C)(C)c1cc(O)ccc1O
inactive and 22.1 µM (active): Potency [6]
inactive and 29.8 µM (active): Potency [3]
inactive: Potency [1] | outcome [2] | Potency [5] | outcome [20] | outcome [7] | outcome [8] | outcome [9] | outcome [10] | outcome [12] | outcome [13] | outcome [14] | outcome [15] | outcome [16] | outcome [17] | Potency [18] | Potency [19]

CC(C)NCC(O)c1ccc([N+](=O)[O-])cc1 (stereo not given)
inactive: Potency [1] | Potency [3] | Potency [4] | Potency [5] | Potency [6] | outcome [20] | outcome [7] | outcome [8] | outcome [9] | outcome [10] | outcome [11] | outcome [12] | outcome [13] | outcome [14] | outcome [16] | outcome [17] | Potency [18] | Potency [19]

S=C=S
inactive: Potency [1] | outcome [2] | Potency [3] | Potency [5] | Potency [6] | outcome [20] | outcome [7] | outcome [8] | outcome [9] | outcome [12] | outcome [13] | outcome [14] | outcome [16] | outcome [17] | Potency [18] | Potency [19]

— PubChem BioAssay (Tox21)
